From PubChem BioAssay
Unmarked numbers belong to inactive results. How the calls were made is not given here.

These compounds were tested against Pantothenate synthetase (Mycobacterium tuberculosis (strain ATCC 25618 / H37Rv)) (UniProt P9WIL5) (assay: Recombinant Mtb pantothenate synthetase (PanC) inhibitors, coupled enzyme, confirmatory (AID 375;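 further: 0% = full reaction with vehicle and 100% = no enzyme background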)). Conditions: coupled enzyme assay; at 10 µM, active compounds read high.
Sequence of Pantothenate synthetase (Mycobacterium tuberculosis (strain ATCC 25618 / H37Rv)) (P9WIL5 whole entry, looked up): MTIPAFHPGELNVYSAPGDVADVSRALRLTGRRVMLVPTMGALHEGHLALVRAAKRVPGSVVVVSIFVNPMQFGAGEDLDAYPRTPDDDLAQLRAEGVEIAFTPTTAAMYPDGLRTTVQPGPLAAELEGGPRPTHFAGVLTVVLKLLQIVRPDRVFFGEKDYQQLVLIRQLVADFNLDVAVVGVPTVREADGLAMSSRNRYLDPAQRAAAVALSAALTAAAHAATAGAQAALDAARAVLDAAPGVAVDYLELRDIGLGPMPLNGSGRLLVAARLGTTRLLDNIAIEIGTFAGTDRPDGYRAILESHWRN

Compound	inhibition [%]
CC(=O)N(c1ccc(Br)cc1)C1C=CS(=O)(=O)C1 (centres undefined)	2
CN(CCC#N)C(=O)COC(=O)c1ccc(Cl)c(S(N)(=O)=O)c1	0
Cc1ccc(-c2nn3c(C)nnc3s2)cc1N	0
CCC(=O)Nc1cc(C)c(NC(=O)C23CC4CC(CC(C4)C2)C3)cn1	5
Cc1noc(/C=C/N(C)C)c1S(=O)(=O)N1CCc2ccccc21	0
Cc1ccc(C(C(=O)NC(C)(C)C)N(C(=O)c2csnn2)c2cccc(F)c2)o1 (centres undefined)	0
CCC(C)(C)n1nnnc1C(c1ccc(OC)c(OC)c1)N1CCN(c2ccccc2)CC1 (centres undefined)	0
O=C(O)c1ccc(-n2nnnc2Oc2ccccc2C(=O)N2CCOCC2)cc1	4
CN(Cc1ccccc1)C(=O)c1ccccc1NC(=O)c1ccco1	0
CCc1c(C(=O)Nc2cc(C)ccc2OC)[nH]c(C)c1C(C)=O	0
Cc1c(C#N)c2ccccc2n1CC(=O)N1CCc2ccccc2C1	0
CCOC(=O)c1oc2ccccc2c1CSc1nnnn1-c1ccc(C)cc1	1
C=CCN1C(=O)/C(=C2/Sc3ccccc3N2C)SC1=Nc1c(C)n[nH]c1C	1
CC1=C(C(N)=O)C(c2ccc(Cl)cc2Cl)n2ncnc2N1 (centres undefined)	0
CC(C)Cc1nc2oc3c(N4CCN(CCO)CC4)ncnc3c2c2c1CCCC2	0
CCN1CCN(S(=O)(=O)c2ccc(S(=O)(=O)N(CC)Cc3ccccc3)cc2)CC1	7
CCOc1ccc(NC(=O)CSc2nc3cccnc3n2CC)cc1	0
O=C(Cn1nnc2c(cnn2-c2ccc(F)cc2)c1=O)c1ccccc1F	1
O=C(CSc1ncccn1)c1ccccc1Br	7
CCC(=O)OCCn1c(=O)c2cc3c(=O)n(CCOC(=O)CC)c(=O)c3cc2c1=O	0

Compound	inhibition [%]
Cc1n[nH]c(C)c1S(=O)(=O)N1CCCCCC1	0
COc1ccc2nc3oc(C(=O)NC4CCN(Cc5ccccc5)CC4)cc3cc2c1	1
CCCc1nnc(SCC(=O)N2CCOCC2)n1Cc1ccco1	0
CC(=O)Nc1ccc(S(=O)(=O)n2nc(C)cc2C)cc1	0
O=C(NCCCNC(=O)c1ccccn1)c1ccccn1	12
O=C(O)CCCCCCC1C(=O)NC(=O)N1CCC(O)C1CCCCC1 (centres undefined)	0
CS(=O)(=O)NCCSCc1c(F)cccc1Cl	3
Cc1cc(SCC(N)=O)nc(SCC(=O)c2ccccc2)n1	0
CCOC(=O)c1ccccc1NC1c2ccccc2C(=O)N1C1CCN(C(=O)OCC)CC1 (centres undefined)	2
CCOC(=O)c1[nH]c(C)c(C(=O)Nc2cc(OC)ccc2OC)c1C	0
CC1(C)NC(=O)N(CC(O)CN2CCCC2)C1=O (centres undefined)	2
O=C(CNS(=O)(=O)c1ccccc1)NCc1ccccn1	9
CN(CC(=O)Nc1nccs1)S(=O)(=O)c1ccc(F)cc1	0
Cc1cc(C)n(-c2nnc(C)n2/N=C/c2ccco2)n1	1
CCCCCOc1ccc(C2NC(=O)NC2=O)cc1 (centres undefined)	0
COc1ccc(C2CC(C(F)(F)F)n3ncc(C(=O)NCc4cccnc4)c3N2)cc1OC (centres undefined)	0
OC1(c2cccc(C(F)(F)F)c2)CCN(c2ccc(-c3ccccc3)nn2)CC1	0
COC(=O)Cc1csc(N)n1	0
CC(=O)NCCC(=O)Nc1ccc(C)c(F)c1	6
